{
  "source": "PubChem BioAssay AID894",
  "about": "(National Center for Advancing Translational Sciences (NCATS), 2007)",
  "note": "Among all 150,000 compounds or so, about 6,500 (4.3%) were called active. Roughly 12% stayed inconclusive and do not appear here. The call rests on the fitted dose curve; in most records, active means well fitted inhibition curve with a large enough effect (not every such curve was filed as active); inconclusive means small, poorly fitted or top-dose-only effect, or another doubt; inactive means no such curve, though single readings can be large or run the other way. The full list was thinned out, with actives kept by preference. On the % scale 0 is the no-effect control and ±100 the full control effect; potency means the concentration at half of the fitted maximal effect.",
  "data": [
    {"target": "15-hydroxyprostaglandin dehydrogenase [NAD(+)] (Homo sapiens) (UniProt P15428)", "sequence (P15428 whole entry, looked up)": "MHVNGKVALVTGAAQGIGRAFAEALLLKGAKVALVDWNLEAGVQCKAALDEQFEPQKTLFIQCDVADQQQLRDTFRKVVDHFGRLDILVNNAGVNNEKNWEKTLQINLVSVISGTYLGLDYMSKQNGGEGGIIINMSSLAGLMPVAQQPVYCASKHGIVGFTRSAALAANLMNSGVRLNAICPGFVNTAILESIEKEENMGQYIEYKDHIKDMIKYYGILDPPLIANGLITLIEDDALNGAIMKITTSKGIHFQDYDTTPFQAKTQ", "assay": "qHTS Assay for Inhibitors of HPGD (15-Hydroxyprostaglandin Dehydrogenase)", "conditions": "purified HPGD, NADH fluorescence kinetic, PGE2 substrate; activity change, negative = inhibition: active compounds read low", "procedure,_shortened": "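20 nM HPGD preincubated 15 min at room temperature with compound in 50 mM Tris-HCl pH 8, 0.01% Tween 20. Started with 1 mM NAD+ and 30 uM prostaglandin E2; NADH fluorescence (360/450 nm) read 5 times over 30-s intervals, last minus first.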", "values": [
      {"smiles": "Cc1nn(-c2ccccc2)c(-n2cccc2)c1C(=O)O", "activity change, negative = inhibition": "-6.97% (inactive)"},
      {"smiles": "O=C(/C=C/c1cccs1)NCc1cccnc1", "activity change, negative = inhibition": "-9.43% (inactive)"},
      {"smiles": "O=C(c1cc(-c2cccs2)on1)N1CCCCC1", "Potency": "1.78 µM (active)"},
      {"smiles": "CCN(CC)S(=O)(=O)c1cccc(C(=O)Nc2ccccc2)c1", "activity change, negative = inhibition": "0.0347% (inactive)"},
      {"smiles": "O=C(COC(=O)Cn1cnc2ccccc2c1=O)NCC12CC3CC(CC(C3)C1)C2", "activity change, negative = inhibition": "-2.81% (inactive)"},
      {"smiles": "COc1ccc(C(C[N+](=O)[O-])n2nc(C)cc2C)cc1", "note": "(stereo not drawn)", "Potency": "31.6 µM (active)"},
      {"smiles": "CCN(CC)S(=O)(=O)c1cc([N+](=O)[O-])ccc1N=Nc1c(O)n(C)c2ccccc12", "activity change, negative = inhibition": "-5.63% (inactive)"},
      {"smiles": "COCCn1c(=O)[nH]c(=O)c2cc(C(=O)c3cc(OC)ccc3O)cnc21", "Potency": "25.1 µM (active)"},
      {"smiles": "O=C(Cn1nnc(-c2ccccc2)n1)NCc1ccc2c(c1)OCO2", "activity change, negative = inhibition": "-12.6% (inactive)"},
      {"smiles": "CCCc1nnc(NC(=O)CN2C(=O)c3ccccc3S2(=O)=O)s1", "Potency": "14.1 µM (active)"},
      {"smiles": "COc1ccccc1OCCC(=O)OCC(=O)NCc1ccccc1", "activity change, negative = inhibition": "-9.44% (inactive)"},
      {"smiles": "Cc1cc(Cl)ccc1NC(=S)NCCCN1CCCC1=O", "activity change, negative = inhibition": "-1.25% (inactive)"},
      {"smiles": "CC1(OC(=O)c2ccc(Cl)nc2)C(=O)Cc2cc(-c3ccsc3)ncc2C1=O", "note": "(stereo not drawn)", "activity change, negative = inhibition": "2.16% (inactive)"},
      {"smiles": "O=C(NCCOc1ccccc1Cl)C(=O)Nc1ccccc1", "activity change, negative = inhibition": "-2.3% (inactive)"},
      {"smiles": "CCOC(=O)NC(=O)C(=CNc1cccc(OC)c1)C(=O)NC(=O)OCC", "activity change, negative = inhibition": "-21.8% (inactive)"},
      {"smiles": "Cc1noc(/C=C/N(C)C)c1S(=O)(=O)N1CCCC(C(=O)NCc2ccco2)C1", "note": "(stereo not drawn)", "activity change, negative = inhibition": "-17.1% (inactive)"},
      {"smiles": "COc1ccc(/C=C2\\NC(=O)[C@@H]3Cc4ccccc4CN3C2=O)cc1", "activity change, negative = inhibition": "-5.55% (inactive)"},
      {"smiles": "COc1ccc(C)cc1NC(=O)C(OC(=O)c1cccc(S(=O)(=O)N(C)c2ccccc2)c1)c1ccccc1", "note": "(stereo not drawn)", "activity change, negative = inhibition": "-17.6% (inactive)"},
      {"smiles": "CCCCn1c(O)c(N=NC(=O)Cn2c(C(F)(F)F)nc3ccccc32)c2ccccc21", "activity change, negative = inhibition": "-5.51% (inactive)"},
      {"smiles": "CCCc1cc(=O)[nH]c(SCC(=O)OCc2ccccc2)n1", "activity change, negative = inhibition": "-12.3% (inactive)"},
      {"smiles": "CC(C)CCNC(=O)c1cccnc1Sc1ccccc1", "activity change, negative = inhibition": "-7.91% (inactive)"},
      {"smiles": "CCC1CCCCN1C(=S)Nc1ccc(C(C)=O)cc1", "note": "(stereo not drawn)", "activity change, negative = inhibition": "-21.2% (inactive)"},
      {"smiles": "O=C(Nc1ccccc1)c1cc2ccccc2[nH]1", "activity change, negative = inhibition": "-6.75% (inactive)"},
      {"smiles": "CCCc1nc(SCC(=O)Nc2ccccc2OC)c2c(=O)n(C)c(=O)n(C)c2n1", "activity change, negative = inhibition": "-0.308% (inactive)"},
      {"smiles": "COc1cc(C(=O)NC(=S)NCc2ccco2)cc(OC)c1OC", "activity change, negative = inhibition": "-21.9% (inactive)"},
      {"smiles": "O=C(Nc1ccc2c(c1)CCC2)c1cccc(S(=O)(=O)Nc2ccccc2Cl)c1", "activity change, negative = inhibition": "-11.7% (inactive)"},
      {"smiles": "O=C(NC1CCCC1)c1ccc(Br)s1", "Potency": "3.55 µM (active)"},
      {"smiles": "CC(C)Nc1ncnc2c1nnn2Cc1ccccc1", "Potency": "28.2 µM (active)"},
      {"smiles": "Cc1nc([N+](=O)[O-])nn1C12CC3CC(CC(Br)(C3)C1)C2", "Potency": "14.1 µM (active)"},
      {"smiles": "COc1ccc(C(=O)Nc2ccc3nc(N4CCCCC4)cc(C)c3c2)cc1OC", "activity change, negative = inhibition": "-27.2% (inactive)"},
      {"smiles": "O=C(c1cc(-c2cccc(O)c2)on1)N1CCc2ccccc2C1", "Potency": "25.1 µM (active)"},
      {"smiles": "CCCn1c(C(O)c2ccc(OCC)cc2)nc2ccccc21", "note": "(stereo not drawn)", "activity change, negative = inhibition": "-9.25% (inactive)"},
      {"smiles": "CCn1c(=O)cc(SCC(=O)NCCC2=CCCCC2)c2ccccc21", "Potency": "7.08 µM (active)"},
      {"smiles": "CCc1c(C)nc(N2CCN(Cc3ccccc3)CC2)[nH]c1=O", "activity change, negative = inhibition": "-6.13% (inactive)"},
      {"smiles": "O=C(NCc1ccccc1Cl)C1CCC(CNc2c(N3CCCCC3)c(=O)c2=O)CC1", "note": "(stereo not drawn)", "Potency": "12.6 µM (active)"},
      {"smiles": "CCOc1ccc(Oc2nc(C)cc(OC)n2)nn1", "activity change, negative = inhibition": "-6.46% (inactive)"},
      {"smiles": "COc1ccc(-c2cn(-c3ccc(OC)cc3)c(=S)[nH]2)cc1", "Potency": "25.1 µM (active)"},
      {"smiles": "CCOC(=O)/C(=N\\Nc1cc(Cl)ccc1Cl)N1CCN(C)CC1", "activity change, negative = inhibition": "-8.38% (inactive)"},
      {"smiles": "COc1ccc(Nc2ncnc3ccc(OC)cc23)cc1", "activity change, negative = inhibition": "-4.83% (inactive)"},
      {"smiles": "Cc1ccc(C(=O)NCC2CCCO2)o1", "note": "(stereo not drawn)", "activity change, negative = inhibition": "-12% (inactive)"},
      {"smiles": "OC[C@H]1O[C@@H](n2cnc3c(N[C@H]4CC5CCC4C5)ncnc32)[C@H](O)[C@@H]1O", "note": "(stereo partly drawn)", "activity change, negative = inhibition": "-25% (inactive)"},
      {"smiles": "O=C(CS(=O)(=O)Cc1ccccc1)NCC1CCCO1", "note": "(stereo not drawn)", "activity change, negative = inhibition": "-19.1% (inactive)"},
      {"smiles": "Cc1c(Cl)cccc1NC(=O)CC1SC(=NCC2CCCO2)NC1=O", "note": "(stereo not drawn)", "activity change, negative = inhibition": "-12.3% (inactive)"},
      {"smiles": "CCC(C)NC(=O)CCCc1ccccc1", "note": "(stereo not drawn)", "activity change, negative = inhibition": "-18.7% (inactive)"},
      {"smiles": "COc1ccc(C(=O)n2nc(-c3ccc(Cl)cc3)nc2N)cc1OC", "activity change, negative = inhibition": "-16.8% (inactive)"},
      {"smiles": "CC1(C)CCc2nc(SCc3ccccc3)c(C#N)cc2C1", "activity change, negative = inhibition": "-11% (inactive)"},
      {"smiles": "COc1ccc(-n2nnnc2-c2nc3ccccc3s2)cc1", "activity change, negative = inhibition": "-14.9% (inactive)"},
      {"smiles": "C=CCNC(=S)NNC(=O)COc1c(Cl)cc(Cl)cc1Cl", "activity change, negative = inhibition": "-21.2% (inactive)"},
      {"smiles": "CCOc1ccc(N2C(=O)/C(=C/c3ccc(C)o3)N(C)C2=S)cc1", "activity change, negative = inhibition": "-30% (inactive)"},
      {"smiles": "C=C(C)c1cccc(C(C)(C)NC(=O)NC2CCCC2)c1", "activity change, negative = inhibition": "-3.62% (inactive)"},
      {"smiles": "CCOc1cc(/C=N/O)ccc1OCc1ccccc1F", "activity change, negative = inhibition": "-1.63% (inactive)"},
      {"smiles": "CC(=O)Nc1cc(C(=O)O)ccc1S(=O)(=O)c1ccc(Cl)cc1", "activity change, negative = inhibition": "-9.11% (inactive)"},
      {"smiles": "Cc1nnc(OCC(=O)NCCC2=CCCCC2)c2ccccc12", "activity change, negative = inhibition": "-17.6% (inactive)"},
      {"smiles": "CCOC(=O)c1c(C)[nH]c(C(=O)COc2ccc3c(c2)OCO3)c1C", "activity change, negative = inhibition": "-6.28% (inactive)"},
      {"smiles": "O=C(COC(=O)CCC(=O)c1cccs1)NCc1ccco1", "activity change, negative = inhibition": "-9.26% (inactive)"},
      {"smiles": "O=[N+]([O-])c1ccc(N2CCNCC2)cc1NCc1cccnc1", "activity change, negative = inhibition": "-18.8% (inactive)"},
      {"smiles": "Cc1ccc(S(=O)(=O)N/N=C\\c2cc3c(cc2[N+](=O)[O-])OCO3)cc1", "activity change, negative = inhibition": "-28.1% (inactive)"},
      {"smiles": "CN1CCN(c2ccc(S(=O)(=O)N3CCCCC3)cc2NC(=O)Cc2ccccc2F)CC1", "activity change, negative = inhibition": "3.83% (inactive)"},
      {"smiles": "Cc1noc(C)c1S(=O)(=O)N1CCCC(C(=O)Nc2nccs2)C1", "note": "(stereo not drawn)", "Potency": "35.5 µM (active)"},
      {"smiles": "COc1cc(OC)cc(C(=O)NCC(=O)OCc2csc(-c3ccccc3)n2)c1", "activity change, negative = inhibition": "-9.37% (inactive)"},
      {"smiles": "FC(F)(F)Oc1ccc(NC(=S)NCc2ccccc2)cc1", "activity change, negative = inhibition": "-11.2% (inactive)"},
      {"smiles": "Cc1c(NS(=O)(=O)c2ccc(NC3CCCC3)c([N+](=O)[O-])c2)c(=O)n(-c2ccccc2)n1C", "activity change, negative = inhibition": "-7.49% (inactive)"},
      {"smiles": "Cc1cccc(C)c1NC(=O)CSc1ccc([N+](=O)[O-])cn1", "activity change, negative = inhibition": "-5.79% (inactive)"}
    ]}
  ]
}
